Results filed as inconclusive are left out. Active and inactive are the calls of the source. The call rests on the fitted dose curve; in most records, active means well fitted curve in the direction sought with a large enough effect in the repeat runs; inconclusive means weak or mixed curves; inactive means no such curve, though single readings can be large; an effect the other way counts as inactive or inconclusive.
Legend:
[1] = qHTS RealTime-Glo MT Cell Viability Assay in HepG2 cells - 24 hour (AID 1224867); conditions: RealTime-Glo luminescence; series mostly up to 76.8 µM; further: nearly all actives have a fitted effect of over 50% in size
In short: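 HepG2 cells (600/well) were dispensed with RealTime-Glo reagents, incubated 5 h at 37 °C, then treated with compounds in DMSO for up to 40 h. Nonlytic NanoLuc luminescence reflecting viable cells was read at each stated time point.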

[2] = qHTS RealTime-Glo MT Cell Viability Assay in HEK293 cells - 32 hour (AID 1224868); conditions: RealTime-Glo luminescence; series mostly up to 76.8 µM; further: top concentration of the series differs between compounds; nearly all actives have a fitted effect of over 50% in size
In short: (§1)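 HEK293 cells seeded with NanoLuc/prosubstrate reagent, rested 5 h at 37 C, then dosed and kept at 37 C up to 40 h. Nonlytic real-time luminescence from viable cells read at 0, 8, 16, 24, 32 and 40 h.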

[3] = A CellTox Green Cytotoxicity Assay to monitor cytotoxicity in HEK293 cells - 0 hour (AID 1224869); conditions: CellTox Green fluorescence; series mostly up to 76.8 µM; further: nearly all actives have a fitted effect of over 50% in size
In short: (§2)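 Cells (HEK293, 600/well) and dye reagent are dispensed together. After 5 h at 37 C, 23 nL compound is pinned in. Plates stay at 37 C for 40 h with fluorescence read at 0h, 8h, 16h, 24h, 32h and 40h.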

[4] = qHTS RealTime-Glo MT Cell Viability Assay in HepG2 cells - 40 hour (AID 1224870); conditions: RealTime-Glo luminescence; series mostly up to 76.8 µM; further: nearly all actives have a fitted effect of over 50% in size
In short: (§3)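 HepG2 cells (600/well) mixed with RealTime-Glo MT reagent, settled 5 h at 37 C/5% CO2 before compound addition. Nonlytic NanoLuc luminescence from viable-cell prosubstrate reduction read repeatedly during 40 h treatment at 37 C.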

[5] = A CellTox Green Cytotoxicity Assay to monitor cytotoxicity in HEK293 cells - 40 hour (AID 1224871); conditions: CellTox Green fluorescence; series mostly up to 76.8 µM; further: nearly all actives have a fitted effect of over 45% in size
In short: as §2

[6] = qHTS RealTime-Glo MT Cell Viability Assay in HEK293 cells - 16 hour (AID 1224872); conditions: RealTime-Glo luminescence; series mostly up to 76.8 µM
In short: as §1

[7] = qHTS RealTime-Glo MT Cell Viability Assay in HEK293 cells - 40 hour (AID 1224874); conditions: RealTime-Glo luminescence; max response: hits give low values; further: nearly all actives have a fitted effect of over 50% in size
In short: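 Real-time viability in HEK293: signal arises when living cells convert a prosubstrate for NanoLuc in the medium, so luminescence tracks viable cell number. Compound (23 nL, DMSO) added 5 h post-seeding; kinetic reads at 0–40 h, 37 C.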

[8] = A CellTox Green Cytotoxicity Assay to monitor cytotoxicity in HEK293 cells - 24 hour (AID 1224875); conditions: CellTox Green fluorescence; series mostly up to 76.8 µM; further: nearly all actives have a fitted effect of over 45% in size
In short: as §2

[9] = A CellTox Green Cytotoxicity Assay to monitor cytotoxicity in HepG2 cells - 16 hour (AID 1224876); conditions: CellTox Green fluorescence; series mostly up to 76.8 µM; further: nearly all actives have a fitted effect of over 45% in size
In short: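 Cells and non-lytic dye reagent are dispensed together (600 HepG2 cells/well) and incubated 5 h before DMSO compound transfer. Kinetic fluorescence is then recorded in the same wells during 40 h at 37 C.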

[10] = qHTS RealTime-Glo MT Cell Viability Assay in HepG2 cells - 8 hour (AID 1224873); conditions: RealTime-Glo luminescence; series mostly up to 76.8 µM; further: nearly all actives have a fitted effect of over 55% in size
In short: as §3
On the % scale 0 is the no-effect control and ±100 the full control effect.

CO[Si](CCCS)(OC)OC
inactive: outcome [1] | Potency [2] | Potency [3] | outcome [4] | Potency [5] | Potency [6] | max response [7] 0.328% | Potency [8] | Potency [9]

Cc1cccc(NC(=S)N(C)C)c1
inactive: outcome [1] | Potency [2] | Potency [3] | outcome [4] | Potency [5] | Potency [6] | outcome [10] | Potency [8] | Potency [9]

CCOC(=O)C(=O)c1csc(NC=O)n1
inactive: outcome [1] | Potency [2] | Potency [3] | outcome [4] | Potency [5] | Potency [6] | max response [7] 0.45% | Potency [8] | Potency [9]

C=C(C)C(=O)OCCCCCCOC(=O)C(=C)C
inactive: outcome [1] | Potency [2] | Potency [3] | outcome [4] | Potency [5] | Potency [6] | outcome [10] | max response [7] 6.48% | Potency [8] | Potency [9]

CC(CC(=O)O)CC(C)(C)C (stereo unspecified)
inactive: outcome [1] | Potency [2] | Potency [3] | outcome [4] | Potency [5] | Potency [6] | outcome [10] | max response [7] -0.126% | Potency [8] | Potency [9]

CCCC(C)CC (stereo unspecified)
inactive: outcome [1] | Potency [2] | Potency [3] | outcome [4] | Potency [5] | Potency [6] | outcome [10] | max response [7] 1.42% | Potency [8] | Potency [9]

CCCCCCCCCOCC1CO1 (stereo unspecified)
inactive: outcome [1] | Potency [2] | Potency [3] | outcome [4] | Potency [5] | Potency [6] | outcome [10] | Potency [8] | Potency [9]

CCCCCC(=O)OCC
inactive: outcome [1] | Potency [2] | Potency [3] | outcome [4] | Potency [5] | Potency [6] | max response [7] 5.39% | Potency [8] | Potency [9]

Cc1cccc(Nc2ccncc2S(=O)(=O)NC(=O)NC(C)C)c1
inactive: outcome [1] | Potency [2] | Potency [3] | outcome [4] | Potency [5] | Potency [6] | outcome [10] | max response [7] -1.39% | Potency [8] | Potency [9]

COc1cc([N+](=O)[O-])ccc1N
inactive: outcome [1] | Potency [2] | Potency [3] | outcome [4] | Potency [5] | Potency [6] | outcome [10] | max response [7] -15.5% | Potency [8] | Potency [9]

O=C(c1ccc2c(c1)C(=O)OC2=O)c1ccc2c(c1)C(=O)OC2=O
inactive: outcome [1] | Potency [2] | Potency [3] | outcome [4] | Potency [5] | Potency [6] | max response [7] -1.77% | Potency [8] | Potency [9]

CCCCCCCC[Si](OCC)(OCC)OCC
inactive: outcome [1] | Potency [2] | Potency [3] | outcome [4] | Potency [5] | Potency [6] | outcome [10] | max response [7] 0.929% | Potency [8] | Potency [9]

OC(CCN1CCCCC1)(c1ccccc1)c1ccccc1
inactive: outcome [1] | Potency [2] | Potency [3] | outcome [4] | Potency [5] | Potency [6] | max response [7] -16.7% | Potency [8] | Potency [9]

CCC(C)(C)C1CCC(=O)CC1
inactive: outcome [1] | Potency [2] | Potency [3] | outcome [4] | Potency [5] | Potency [6] | max response [7] 7.65% | Potency [8] | Potency [9]

O=C(O)c1c(Cl)ccc(Cl)c1Cl
inactive: outcome [1] | Potency [2] | Potency [3] | outcome [4] | Potency [5] | Potency [6] | outcome [10] | max response [7] 5.49% | Potency [8] | Potency [9]

C=CCOCC(CO)(COCC=C)COCC=C
inactive: outcome [1] | Potency [2] | Potency [3] | outcome [4] | Potency [5] | Potency [6] | max response [7] 0.319% | Potency [8] | Potency [9]

COc1cc(C=O)ccc1OC(=O)C(C)C
inactive: outcome [1] | Potency [2] | Potency [3] | outcome [4] | Potency [5] | Potency [6] | max response [7] -2% | Potency [8] | Potency [9]

CN[C@@H]1[C@H](O)[C@H](NC)[C@H]2O[C@@]3(O)C(=O)C[C@@H](C)O[C@H]3O[C@@H]2[C@H]1O
inactive: outcome [1] | Potency [2] | Potency [3] | outcome [4] | Potency [5] | Potency [6] | max response [7] -13.7% | Potency [8] | Potency [9]

C=CCOC(=O)c1ccc(C(=O)OCC=C)c(C(=O)OCC=C)c1
inactive: outcome [1] | Potency [2] | Potency [3] | outcome [4] | Potency [5] | Potency [6] | outcome [10] | max response [7] 4.3% | Potency [8] | Potency [9]

O=C(O)C(=O)Nc1cccc(-c2nn[nH]n2)c1
inactive: outcome [1] | Potency [2] | Potency [3] | outcome [4] | Potency [5] | Potency [6] | max response [7] 0.908% | Potency [8] | Potency [9]

CCCCCCCCCCC
inactive: outcome [1] | Potency [2] | Potency [3] | outcome [4] | Potency [5] | Potency [6] | outcome [10] | max response [7] -0.764% | Potency [8] | Potency [9]

Cc1ccccc1N1CCN(CCc2nnc3n2CCCC3)CC1
inactive: outcome [1] | Potency [2] | Potency [3] | outcome [4] | Potency [5] | Potency [6] | outcome [10] | max response [7] -6.94% | Potency [8] | Potency [9]

O=C1c2ccccc2-c2ccccc21
inactive: outcome [1] | Potency [2] | Potency [3] | outcome [4] | Potency [5] | Potency [6] | outcome [10] | max response [7] 1.19% | Potency [8] | Potency [9]

CC(C)CCCC(C)CC=O (stereo unspecified)
inactive: outcome [1] | Potency [2] | Potency [3] | outcome [4] | Potency [5] | Potency [6] | outcome [10] | max response [7] 0.176% | Potency [8] | Potency [9]

NS(=O)(=O)c1ccccc1OC(F)(F)F
inactive: outcome [1] | Potency [2] | Potency [3] | outcome [4] | Potency [5] | Potency [6] | max response [7] 6.21% | Potency [8] | Potency [9]

Cc1nc(C)nc(N2C[C@@H](C)N(c3ccnc([C@@H](C)O)n3)[C@@H](C)C2)n1
inactive: outcome [1] | Potency [2] | Potency [3] | outcome [4] | Potency [5] | Potency [6] | max response [7] 9.39% | Potency [8] | Potency [9]

NC(=O)NC(=O)Cc1ccccc1
inactive: outcome [1] | Potency [2] | Potency [3] | outcome [4] | Potency [5] | outcome [10] | max response [7] 3.75% | Potency [8] | Potency [9]

Cc1cc(C)cc([N+](=O)[O-])c1
inactive: outcome [1] | Potency [2] | Potency [3] | Potency [5] | Potency [6] | outcome [10] | max response [7] -13.7% | Potency [8] | Potency [9]

Cc1nc2ccccc2c(=O)o1
inactive: outcome [1] | Potency [2] | Potency [3] | outcome [4] | max response [7] 5.55% | Potency [8] | Potency [9]

CO/N=C(/C(=O)N[C@@H]1C(=O)N2C(C(=O)O)=C(Cn3nnc(C)n3)CS[C@H]12)c1csc(N)n1
inactive: outcome [1] | Potency [2] | Potency [3] | outcome [4] | Potency [5] | outcome [10] | max response [7] 1.17% | Potency [8] | Potency [9]

CC(=O)N1CCN(c2ccc(O)cc2)CC1
inactive: outcome [1] | Potency [2] | Potency [3] | Potency [5] | Potency [6] | outcome [10] | max response [7] 7.56% | Potency [8] | Potency [9]

CCC(C)N (stereo unspecified)
inactive: outcome [1] | Potency [2] | Potency [3] | outcome [4] | Potency [5] | outcome [10] | max response [7] -5.31% | Potency [8] | Potency [9]

CN[C@@H]1[C@@H](O)[C@@H](O[C@@H]2[C@H](O)[C@H](O[C@H]3OC(CN)=CC[C@H]3N)[C@@H](N)C[C@H]2N)OCC1(C)O (stereo partly specified)
inactive: outcome [1] | Potency [2] | Potency [3] | outcome [4] | Potency [5] | max response [7] 1.03% | Potency [8] | Potency [9]
